Test results as given in the supplement of paper PMC3334620.
The full ranking holds about 33,000 sequences; the median of “E-score (-0.5 to 0.5)” is about -0.0034, and the highest 2% start at about 0.25. Shown is part of a subset that was picked to be rich in the highest values.

molecular target: T1, Yap3 (UniProt P38749); assay: PBM E-score (8-mer binding enrichment) (E-score (-0.5 to 0.5)); higher = stronger / more preferred TF binding; details: protein concentration: 100 nM; construct: GST-full length
T1 sequence: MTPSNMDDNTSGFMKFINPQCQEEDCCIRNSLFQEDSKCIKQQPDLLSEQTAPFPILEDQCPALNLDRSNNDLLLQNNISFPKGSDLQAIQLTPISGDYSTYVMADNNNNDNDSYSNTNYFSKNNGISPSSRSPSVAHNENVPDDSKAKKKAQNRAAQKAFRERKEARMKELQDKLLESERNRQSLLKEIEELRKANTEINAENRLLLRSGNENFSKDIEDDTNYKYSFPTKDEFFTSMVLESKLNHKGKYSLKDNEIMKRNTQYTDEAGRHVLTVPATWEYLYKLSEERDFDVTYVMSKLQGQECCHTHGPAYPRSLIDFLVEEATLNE
Protocol: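 Universal 'all 10-mer' protein binding microarrays (Agilent AMADID 015681) probed with GST-tagged S. cerevisiae TFs (full-length or DBD) made by in vitro transcription/translation (PURExpress), about 100-200 nM. Bound TF was detected with fluorescent anti-GST. Each ungapped 8-mer (which stands for itself and its reverse complement) is scored by the PBM enrichment score (E-score), a modified Wilcoxon-Mann-Whitney statistic from -0.5 to +0.5, computed with the Universal PBM Analysis Suite. Scale: above 0.35 generally sequence-specific binding.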

Row | Sequence | PBM E-score
1 | TTAGTCAA | 0.27
2 | CCCAACGA | -0.0115
3 | CTACATAA | -0.0287
4 | AATATCAG | 0.121
5 | GCTAATCA | 0.164
6 | CAAGCTAG | -0.0475
7 | ACGTGAAA | 0.211
8 | CTTTGATA | 0.189
9 | GGCCTTAC | -0.144
10 | ATAATTTC | 0.17
11 | ACTTTATC | 0.169
12 | AAATAATG | 0.24
13 | CATTATCG | 0.129
14 | TTACAAAA | 0.256
15 | GGGGGACC | -0.358
16 | CATGAACC | 0.0622
17 | CTTTATGC | 0.109
18 | GCAAATCC | 0.156
19 | CCCATTAA | -0.108
20 | ACAAAATA | 0.175
21 | ATTAAATC | 0.211
22 | AAATAATA | 0.307
23 | GCTTCTCA | -0.0894
24 | CTTTGATC | -0.0556
25 | GCGTGGCC | -0.3

Row | Sequence | PBM E-score
26 | CTCTATAC | -0.129
27 | ATTATGCA | 0.0948
28 | AAAGGTCG | -0.0514
29 | GAAAGATA | 0.217
30 | CGAATTTA | 0.136
31 | CGTCAATC | 0.0678
32 | GGTTTATA | 0.0813
33 | TTATAAAA | 0.256
34 | GATATTAA | 0.212
35 | GAATAATA | 0.292
36 | ACAAATAA | 0.225
37 | ATTGTATA | 0.298
38 | AGTATAAT | 0.293
39 | GACTCGTA | -0.126
40 | GGACGTCA | -0.0403
41 | TATGGTCA | 0.0184
42 | AATCCCCA | -0.0814
43 | GAAAATCA | 0.132
44 | AATAGTTC | 0.156
45 | ATTATTAC | 0.269
46 | ACGTAGTC | -0.262
47 | ATACATAG | 0.112
48 | AACATAAA | 0.156
49 | CAAATTAC | 0.144
50 | TAGTTCCA | 0.14

Row | Sequence | PBM E-score
51 | ATAATTCA | 0.282
52 | AATATTAT | 0.333
53 | ATTAGATA | 0.178
54 | TAAAGTGA | 0.263
55 | ATTATGCC | 0.119
56 | CATCAGAC | -0.133
57 | GTACGTAA | 0.312
58 | AAAATAAC | 0.0743
59 | ACTACCTG | 0.0736
60 | ACTTATAC | 0.174
61 | CTACGCGC | -0.0286
62 | GATTACGC | 0.108
63 | CCGCGCTA | 0.137
64 | GTTTGAGA | -0.0917
65 | ACTTAAGT | 0.193
66 | CTGGTTGA | -0.256
67 | GAAATTCC | 0.0452
68 | GCAAGTCC | -0.203
69 | CACCTCTA | 0.158
70 | CCGCGGCA | 0.135
71 | ACCTAATA | 0.274
72 | CATATATG | 0.126
73 | ATGACGTG | 0.127
74 | AGCGTCGA | 0.124
75 | GTAATTAA | 0.259

Row | Sequence | PBM E-score
76 | AACGGTCG | 0.105
77 | ATTTTTTA | 0.255
78 | ATTTGATC | -0.0998
79 | GTCCATAA | -0.0433
80 | CTGGGCGC | -0.229
81 | ACTTGGGC | -0.119
82 | GGAGTAAA | 0.267
83 | AATGCAAA | 0.262
84 | GTTTTAAA | 0.235
85 | AACTAGAT | 0.0716
86 | TAAGACAA | 0.187
87 | AATCCTCT | -0.127
88 | CAAATTAG | 0.122
89 | AATCGAAC | 0.107
90 | AACAAAAG | 0.164
91 | AGGATCAG | -0.151
92 | AATATATG | 0.304
93 | ATAAGTCA | 0.262
94 | GGGTAATA | 0.0455
95 | AGAAATTA | 0.202
96 | TGTATTAA | 0.126
97 | GAGAACAC | -0.00708
98 | CCCCGCCA | 0.0511
99 | AGACAAAA | 0.0827
100 | GGCGGGGA | 0.233

Row | Sequence | PBM E-score
101 | GTCGGGTA | 0.0387
102 | ACAAGTTA | 0.16
103 | CATCTACG | -0.0208
104 | CCCACCAA | 0.0694
105 | CATAAAAA | 0.186
106 | GTAGTTAA | 0.142
107 | ATGGGTAG | -0.0623
108 | CTTGGTGC | -0.023
109 | AATTATGG | 0.238
110 | ATGAATGA | 0.106
111 | AATAATAA | 0.308
112 | GTGTAAGA | -0.0287
113 | ATACCATC | 0.119
114 | CTATGGAG | -0.0464
115 | AACGCGCT | -0.012
116 | ACGGCGCA | 0.0681
117 | AGCTCTAT | 0.0447
118 | AATACAAA | 0.259
119 | AATTTAAT | 0.261
120 | GCGCCCAC | -0.0948
121 | ACATCTTC | 0.0249
122 | ACAATTAG | -0.0417
123 | AGAACACG | 0.0921
124 | CCGTGGAA | -0.00863
125 | AATTACGT | 0.308

Row | Sequence | PBM E-score
126 | AGAGCCAG | -0.175
127 | CTGAGGAA | -0.0654
128 | AACGCGAG | 0.126
129 | ATATTGAC | 0.069
130 | ATTAGTTG | 0.192
131 | AAGACAAC | 0.267
132 | GTCAGCCA | -0.0924
133 | GCCTTTTA | -0.0778
134 | AATTAAGA | 0.154
135 | CTGAGTAA | 0.246
136 | CAAAGTCA | 0.0697
137 | AGTGGTAC | 0.0484
138 | ATGATTAA | 0.274
139 | ATGGTATA | 0.262
140 | ACTCCAAT | 0.0453
141 | ACGTCAGC | 0.0264
142 | GGAGTAAC | -0.103
143 | AACAAGGG | -0.0929
144 | GCGACAAA | 0.0655
145 | AACCAGCG | -0.0042
146 | CTCGTAAG | 0.257
147 | GCTTACTA | 0.237
148 | ATGGCCGA | 0.0282
149 | CGCTCGAG | 0.0723
150 | CATATAGC | 0.233

Row | Sequence | PBM E-score
151 | GACAGAAA | 0.183
152 | CAGAGAAA | 0.278
153 | CTGCACTA | 0.262
154 | ACCCGCAG | -0.0808
155 | AACAATAT | 0.329
156 | GTTACTAA | 0.339
157 | CAGACCTC | -0.181
158 | AATATTAG | 0.239
159 | GAGAAGTA | 0.0274
160 | GCATAAAA | 0.147
161 | ACGCGCTA | 0.0658
162 | TCCATTAA | 0.0027
163 | CTAATAAA | 0.178
164 | AACATACT | 0.012
165 | ATCACGTG | 0.0436
166 | AAGAGCCG | -0.0966
167 | ATTACTCA | 0.299
168 | CAACGGTA | -0.108
169 | ATGGCCAA | -0.114
170 | AGTATTAA | 0.186
171 | CTGAGAAA | 0.0446
172 | ATGACTAA | 0.431
